Compound activity from PubChem.
Shown are actives, neighbours in structure and some others; about 5.4% of the full set was active somewhere.
HSF1 inhib: HSF1 inhibition; NIH3T3-HGL HSE-luciferase, MG132-induced, luminescence 8 h; active compounds read low; activity change, negative = inhibition, % at 7.5 µM (by protocol); 300,000 compounds, 0.77% hits; AID 2098;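 active means more than half of replicate wells show activity change below -50%, luminescence cut by over half; inconclusive means some wells, but at most half, below -50%; inactive means no replicate well below -50%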;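 further: luciferase reports HSF-1 transcriptional activity via heat shock element; 0% = median of DMSO wells and -100% = zero luminescence signal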
GAA850 FXN act: frataxin GAA850 promoter activation. HEK293 lucGAA850 FXN promoter luciferase reporter, 24 h; percent of 10 µM SAHA response. activation, % at 6 µM. 360,000 compounds, 0.56% hits;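 active means activation above the average of all compounds screened plus 3 SD, cutoff fixed separately per campaign, cut at about 7.5% in these data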;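 further: 0% = DMSO wells and 100% = 10 µM SAHA wells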
HSF1 activator: increases HSF-1 driven luciferase reporter signal; activation, % at 9 µM; 300,000 compounds, 1.7% hits; NIH3T3-HGL HSF-1 luciferase reporter, MG132, 8 h; 100% = twice DMSO control signal; AID 504408;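 active means mean replicate activation of at least 50% with a set share of replicates each reaching 50%; inconclusive means only one of those two conditions met; inactive means mean below 50% and too few replicates reaching it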;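 further: 0% = median of the neutral control wells and 100% = twice that signal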
AHR activator: activates the human aryl hydrocarbon receptor. AHR-responsive luciferase reporter cells, luminescence. activation, % at 5 µM. 320,000 compounds, 2.5% hits; in the data active means activation above about 47%;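 further: 0% = vehicle wells and 100% = reference agonist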
NR0B1 inh: NR0B1 (DAX1) inhibition | P51843 | HEK293 Gal4-DAX1 luciferase reporter, luminescence | inhibition, % at 6.75 µM | 340,000 compounds, 0.99% hits;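 active means inhibition above the mean over all tested compounds plus 3 SD, cut at about 4.2% in these data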;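 further: 0% = DAX1-transfected cells with DMSO and 100% = empty-vector control cells with DMSO; inhibition shows as a rise in luminescence from relieved DAX1 repression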
Target sequence (P51843 207-470 limits assumed): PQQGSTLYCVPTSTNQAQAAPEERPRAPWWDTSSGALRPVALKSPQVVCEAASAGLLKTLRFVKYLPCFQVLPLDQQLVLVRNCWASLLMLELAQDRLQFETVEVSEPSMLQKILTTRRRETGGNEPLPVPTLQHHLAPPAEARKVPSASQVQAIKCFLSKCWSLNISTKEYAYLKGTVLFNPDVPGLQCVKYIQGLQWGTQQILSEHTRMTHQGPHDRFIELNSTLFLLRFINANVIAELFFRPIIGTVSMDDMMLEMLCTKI
An asterisk follows results filed as active; ? = inconclusive; · = not tested or not shown.

SMILES	HSF1 inhib	GAA850 FXN act	HSF1 activator	AHR activator	NR0B1 inh
Cc1ccc(NC(=O)c2cccc(OC(F)F)c2)c(OC(F)F)c1	-7.2	-0.8	11.6	16.9	-0.8
C/C(=N\Nc1nc2ccccc2s1)c1ccc(Br)s1	-33.1	0.8	-40.4	53.5*	0.5
Cc1cccc(CN2CCc3c([nH]c4ccccc34)C2C(C)(C)C)n1 (centres undefined)	-1.7	1.1	-3.7	59.8*	0.7
N#Cc1ccc(Cl)cc1NC(=O)CNCc1cccs1	24.7	2.2	64.8*	34.2	1.6
COc1ccccc1C(=O)Nc1nc(-c2cccs2)c(NC(C)=O)s1	14.9	1.3	26.4	71.7*	2.0
N#Cc1nc(-c2cccs2)oc1N1CCOCC1	-7.8	0.5	-27.0	28.3	1.0
Cc1cc(C)n(-c2nc(NC(C)(C)C)nc(NC(C)(C)C)n2)n1	-4.9	-2.5	-18.3	1.1	-1.1
O=C(N/N=C/c1c[nH]c2ccccc12)c1cccc([N+](=O)[O-])c1	3.3	2.8	16.4	69.8*	-0.4
Cc1[nH]c2ccc3ccccc3c2c(=O)c1C/C=C/Cl	7.9	0.4	7.0	47.2*	0.1
O=C1OC(/C=C/c2ccccc2)=NC/1=C/C=C/c1ccccc1	82.4	3.5	111.8*	-1.6	-1.1
COc1cc(/C=C2\SC(=S)N(Nc3ncc(C(F)(F)F)cc3Cl)C2=O)ccc1O	65.9	2.7	72.2*	2.1	1.3
c1ccc(-c2noc(-c3ccccc3-c3ccccc3)n2)cc1	0.8	-0.2	-15.8	61.8*	-0.1
COc1cccc(C(=O)Nc2ccc(NC(=O)C3CC=CCC3C(=O)O)cc2)c1 (centres undefined)	-51.8*	0.8	-63.6	17.7	0.1
O=c1c2cc(Cl)ccc2nc(-c2ccc(Cl)c(Cl)c2)n1O	-8.6	0.7	-12.1	24.3	4.5*
Cc1cc(-c2cc(C(=O)NCc3ccccc3)on2)nc(NC2CCCC2)n1	2.6	-0.4	-4.4	2.8	0.8
CCC(CNc1cc(OC)cc2cccnc12)NC1CCCCC1 (centres undefined)	-75.9*	-0.4	-80.1	48.5*	-0.3
Cc1ccc(-n2nc(C)c3cc(C(=O)O)sc32)cc1	-69.4*	1.5	-75.9	1.7	0.3
COc1ccccc1-c1sc2cc3c(cc2c1-c1ccc(O)cc1)OCO3	·	0.6	·	23.6	0.5
Nc1ncnc2c1ncn2[C@@H]1O[C@H](CNC(=O)[C@@H](N)COCc2ccccc2)[C@@H](O)[C@H]1O	·	1.4	·	·	0.2
CCCC1=[N+](CC)CCn2c(C)ccc21	·	-2.9	·	-1.4	1.9
CCOC(=O)C1=C(N)Oc2cc(O)ccc2C1c1ccc(Br)cc1 (centres undefined)	5.9	0.7	13.6	0.8	1.4
CCOC(=O)c1cc(-c2ccc(N3CCOCC3)cc2)nn1-c1ccccc1	2.7	3.4	22.2	6.9	-1.2
Cc1ccc(-c2nc(C#N)c(NCCc3ccccn3)o2)cc1	29.0	1.4	42.2	72.9*	1.9
COc1cc(SC)ccc1C(=O)Nc1ccncc1	-2.4	2.7	0.3	-7.2	-1.6
Cn1cccc1Cc1nnc(SCC(=O)N2CCOCC2)n1-c1ccc(F)cc1	-3.7	-0.1	1.8	1.4	4.2*
SMILES	HSF1 inhib	GAA850 FXN act	HSF1 activator	AHR activator	NR0B1 inh
O=C(O)c1ccccc1NN=Cc1ccccc1	·	0.9	·	·	4.5*
CCOc1ccccc1NC(=O)Nc1ccc(Cl)cc1	-13.0	0.6	-12.9	52.7*	-1.9
Cc1ccc(NC(=O)CNC(=O)c2ccco2)c(Cl)c1	-3.5	1.6	17.6	8.6	1.1
COc1cc(C)ccc1S(=O)(=O)NC(=O)C1(C)CCN1C(=O)c1ccc(C2CCCCC2)cc1 (centres undefined)	·	2.8	·	·	·
C/C(=N/NC(=O)c1sc(NS(=O)(=O)c2ccccc2)nc1C)c1ccc(F)cc1	-4.2	3.2	19.8	12.6	-0.1
CCOC(=O)C1CCN(C(=O)c2ccc3c(Cl)c4c(nc3c2)CCCC4)CC1	261.3	1.1	316.5*	7.1	0.1
Cc1cccc(N/C=C/C(=O)c2cccs2)c1C	10.4	-0.9	8.1	58.9*	0.5
O=C1c2ccccc2-c2nc3ncnn3c(-c3ccccc3Cl)c21	-0.2	0.9	-6.1	56.2*	-1.4
COc1ccc(-c2ccc(C#N)c(SCC(=O)Nc3sc4c(c3C#N)CCC4)n2)cc1OC	36.7	1.6	53.4*	-0.3	2.1
O=c1oc2ccccc2cc1-c1nc(-c2ccccc2)no1	36.2	2.1	62.6*	0.7	3.0
Cc1nn(Cc2ccc(F)cc2)c(Cl)c1/C=N/NC(=O)c1cccnc1	·	4.0	·	52.1*	-0.7
Cc1ccsc1C(=O)N1CCC1(C)C(=O)NS(=O)(=O)c1ccc(Br)cc1 (centres undefined)	·	-0.3	·	·	·
C=CCn1c(SCC(=O)NC2CCCC2)nc2c([nH]c3ccccc32)c1=O	1.4	0.1	-11.0	62.6*	0.7
COc1ccc(NC(C)=O)cc1S(=O)(=O)N1CCN(Cc2cccs2)CC1	·	0.6	·	-0.7	0.2
S=C(NCc1ccc2[nH]c3c(c2c1)CCCC3)Nc1ccccc1Cl	5.7	-0.3	-0.3	58.3*	0.5
COC(=O)Nc1nc2c(C)cccc2s1	5.4	4.7	10.8	22.9	0.4
N#C/C(=N/Nc1ccc([N+](=O)[O-])cc1)C(=N)N1CCCCC1	38.0	2.5	42.1	·	8.1*
COP(=O)(OC)c1nc(-c2ccc(C)cc2)oc1N1CCCCC1	-0.1	-1.6	-12.5	8.6	-0.6
O=C(O)c1cc2nc3c(c(C(F)(F)F)n2n1)CCCC3	4.2	1.4	-0.8	0.6	0.3
Cc1c(Cl)cccc1NC(=O)c1cc(-c2ccccc2O)n[nH]1	68.6	2.5	86.7*	-8.4	0.7
Cn1c(=O)[nH]c(=O)c2c1nc(Br)n2C/C=N/Nc1ccccc1	-4.2	0.9	-5.1	5.6	0.7
OCCC1CN(Cc2cccc3nccnc23)CCN1Cc1ccc(F)cc1 (centres undefined)	-3.9	0.2	9.3	0.8	-0.1
CCCCn1c(N)c(N(CCOC)C(=O)CC2CCCCC2)c(=O)[nH]c1=O	·	0.1	·	·	1.6
Cc1ccc(NC(=O)O/N=C/c2c(C)nn(C(C)(C)C)c2C)cc1Cl	-93.4*	-13.6	-94.5	-8.4	-9.3
O=C(COc1ccc2c(c1)OCO2)Nc1ccc(Cl)cn1	2.0	2.4	29.2	27.7	1.2
SMILES	HSF1 inhib	GAA850 FXN act	HSF1 activator	AHR activator	NR0B1 inh
CCc1cccc2c(C(=O)COC(=O)c3ccc([N+](=O)[O-])s3)c[nH]c12	-68.8*	0.8	-68.5	1.5	-1.5
c1ccc(-c2cncnc2)cc1	·	0.4	·	-0.6	1.0
Cc1csc(NC(=O)c2ccc(C)o2)n1	-13.8	1.1	-18.2	17.4	1.2
O=C(O)CSCC(=O)Nc1ccc(C2CCCCC2)cc1	-78.4*	-18.4	-78.6	-14.3	-3.9
O=C(CSc1nc2ccccc2n1S(=O)(=O)c1ccccc1)N1CCCCC1	-56.0*	0.0	-57.5	-2.7	0.5
Cn1cccc1/C=N/n1c(-c2ccccc2)n[nH]c1=S	-2.3	1.7	11.1	21.6	0.1
